# According to the supplement of paper PMC10037445:
# Values joined by “and” are separate entries in the source; they are usually repeats but may differ in a detail not shown here. Equal values may be shown once. Whole data set: some 2,900 compounds, median “NF-kB SEAP reporter activity, fold change vs agonist alone” near 0.99, cut for the highest 2% near 2.6. Many of the other results were omitted from the sample, so the highest values are more common in it than they were.
# How the values were obtained:
# RAW-Dual [1] = assay: NF-kB SEAP reporter activity, fold change vs agonist alone; cytotoxicity flag (confluency mask): cytotoxic (confluency <70% of control); higher = enhanced NF-kB activity
# Summary of the method: (§1)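 Reporter activity is given as fold change relative to agonist-alone wells. To measure it, 50 nL of library stock was pin-tooled onto RAW-Dual macrophages (50,000 cells/well, DMEM, 384-well plates), a PRR agonist followed 1 h later, and cells stayed at 37 °C, 5% CO2. Twenty hours on, supernatant was assayed for IRF (QuantiLuc luminescence) and NF-κB (QuantiBlue, 620 nm absorbance), and wells under 70% of agonist-control IncuCyte confluency in both mask sets were marked cytotoxic.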
# RAW-Dual [2] = assay: NF-kB SEAP reporter activity, fold change vs agonist alone; higher = enhanced NF-kB activity
# Summary of the method: as §1
# RAW-Dual [3] = assay: NF-kB SEAP reporter activity, fold change vs agonist alone; cytotoxicity flag (confluency mask): not cytotoxic; higher = enhanced NF-kB activity
# Summary of the method: as §1
# [4] = agonist: ODN 1826 (TLR9) 0.5 ug/mL
# [5] = agonist: Pam2CSK4 (TLR2/6) 0.1 ug/mL
# [6] = agonist: Pam3CSK4 (TLR2/1) 0.1 ug/mL
# [7] = library stock concentration (final ~1000-fold dilution): 10 mM, cytotoxicity flag (confluency mask): cytotoxic (confluency <70% of control), agonist: Imiquimod (TLR7) […]
# [8] = library stock concentration (final ~1000-fold dilution): 10 mM, cytotoxicity flag (confluency mask): cytotoxic (confluency <70% of control), agonist: MPLA (TLR4) […]
# [9] = library stock concentration (final ~1000-fold dilution): 10 mM, cytotoxicity flag (confluency mask): not cytotoxic, agonist: Imiquimod (TLR7) […]
# [10] = library stock concentration (final ~1000-fold dilution): 10 mM, cytotoxicity flag (confluency mask): not cytotoxic, agonist: MPLA (TLR4) […]
structure (smiles),measurement,setting,value
Cc1cncc(CN2CCC(=C3c4ccc(Cl)cc4CCc4cccnc43)CC2)c1.O=C(O)/C=C/C(=O)O (library stock concentration (final ~1000-fold dilution): 10 mM),NF-kB SEAP reporter activity,RAW-Dual [1]; agonist: LPS (TLR4) 0.1 ug/mL,0.652
same,NF-kB SEAP reporter activity,RAW-Dual [1]; [4],0.37
same,NF-kB SEAP reporter activity,RAW-Dual [1]; [5],0.456
same,NF-kB SEAP reporter activity,RAW-Dual [1]; [6],0.408
Cc1cncc(CN2CCC(=C3c4ccc(Cl)cc4CCc4cccnc43)CC2)c1.O=C(O)/C=C/C(=O)O,NF-kB SEAP reporter activity,RAW-Dual [2]; [7],1.02
same,NF-kB SEAP reporter activity,RAW-Dual [2]; [8],0.719
CCC1OC(=O)C(C)C(OC2CC(C)(OC)C(O)C(C)O2)C(C)C(OC2OC(C)CC(N(C)C)C2O)C(C)(O)CC(C)CN(C)C(C)C(O)C1(C)O.O.O (centres undefined) (library stock concentration (final ~1000-fold dilution): 10 mM),NF-kB SEAP reporter activity,RAW-Dual [3]; agonist: LPS (TLR4) 0.1 ug/mL,1.49
same,NF-kB SEAP reporter activity,RAW-Dual [3]; [4],0.371
same,NF-kB SEAP reporter activity,RAW-Dual [3]; [5],0.896
same,NF-kB SEAP reporter activity,RAW-Dual [3]; [6],0.978
CCC1OC(=O)C(C)C(OC2CC(C)(OC)C(O)C(C)O2)C(C)C(OC2OC(C)CC(N(C)C)C2O)C(C)(O)CC(C)CN(C)C(C)C(O)C1(C)O.O.O (centres undefined),NF-kB SEAP reporter activity,RAW-Dual [2]; [9],0.506
same,NF-kB SEAP reporter activity,RAW-Dual [2]; [10],1.46
COc1cc(OC)cc(N(CCNC(C)C)c2ccc3ncc(-c4cnn(C)c4)nc3c2)c1,NF-kB SEAP reporter activity,RAW-Dual [2]; [7],1.76
same,NF-kB SEAP reporter activity,RAW-Dual [2]; [8],2.21
COc1cc(OC)cc(N(CCNC(C)C)c2ccc3ncc(-c4cnn(C)c4)nc3c2)c1 (library stock concentration (final ~1000-fold dilution): 10 mM),NF-kB SEAP reporter activity,RAW-Dual [1]; agonist: LPS (TLR4) 0.1 ug/mL,3.64
same,NF-kB SEAP reporter activity,RAW-Dual [1]; [4],0.427
same,NF-kB SEAP reporter activity,RAW-Dual [1]; [5],1.06
same,NF-kB SEAP reporter activity,RAW-Dual [1]; [6],1.57
Cn1cc(-c2ccc3ncc(Cc4ccc5ncccc5c4)n3n2)cn1 (library stock concentration (final ~1000-fold dilution): 10 mM),NF-kB SEAP reporter activity,RAW-Dual [3]; agonist: LPS (TLR4) 0.1 ug/mL,1.88
same,NF-kB SEAP reporter activity,RAW-Dual [3]; [4],1.35
same,NF-kB SEAP reporter activity,RAW-Dual [3]; [5],1.31
same,NF-kB SEAP reporter activity,RAW-Dual [3]; [6],1.47
Cn1cc(-c2ccc3ncc(Cc4ccc5ncccc5c4)n3n2)cn1,NF-kB SEAP reporter activity,RAW-Dual [2]; [9],1.37
same,NF-kB SEAP reporter activity,RAW-Dual [2]; [10],1.23
COc1cc2ncc(-c3ccccc3)nc2cc1OC (library stock concentration (final ~1000-fold dilution): 10 mM),NF-kB SEAP reporter activity,RAW-Dual [3]; agonist: LPS (TLR4) 0.1 ug/mL,1.78
same,NF-kB SEAP reporter activity,RAW-Dual [3]; [4],1.28
same,NF-kB SEAP reporter activity,RAW-Dual [3]; [5],0.915
same,NF-kB SEAP reporter activity,RAW-Dual [3]; [6],0.864
COc1cc2ncc(-c3ccccc3)nc2cc1OC,NF-kB SEAP reporter activity,RAW-Dual [2]; [9],1.16
same,NF-kB SEAP reporter activity,RAW-Dual [2]; [10],1.39
Br.COc1ccc2c3c1OC1CC(O)C=CC31CCN(C)C2 (centres undefined) (library stock concentration (final ~1000-fold dilution): 10 mM water),NF-kB SEAP reporter activity,RAW-Dual [3]; agonist: LPS (TLR4) 0.1 ug/mL,1.12
same,NF-kB SEAP reporter activity,RAW-Dual [3]; [4],1.02
same,NF-kB SEAP reporter activity,RAW-Dual [3]; [5],1.12
same,NF-kB SEAP reporter activity,RAW-Dual [3]; [6],1.16
Br.COc1ccc2c3c1OC1CC(O)C=CC31CCN(C)C2 (centres undefined),NF-kB SEAP reporter activity,"RAW-Dual [2]; library stock concentration (final ~1000-fold dilution): 10 mM water, cytotoxicity flag (confluency mask): not cytotoxic, agonist: Imiquimod (TLR7) […]",0.936
same,NF-kB SEAP reporter activity,"RAW-Dual [2]; library stock concentration (final ~1000-fold dilution): 10 mM water, cytotoxicity flag (confluency mask): not cytotoxic, agonist: MPLA (TLR4) […]",0.997
CC(C)C(C(=O)O)N1C(=O)/C(=C/c2ccc(Br)cc2)SC1=S (centres undefined) (library stock concentration (final ~1000-fold dilution): 10 mM),NF-kB SEAP reporter activity,RAW-Dual [3]; agonist: LPS (TLR4) 0.1 ug/mL,1.12
same,NF-kB SEAP reporter activity,RAW-Dual [3]; [4],0.953
same,NF-kB SEAP reporter activity,RAW-Dual [3]; [5],0.947
same,NF-kB SEAP reporter activity,RAW-Dual [3]; [6],1.05
CC(C)C(C(=O)O)N1C(=O)/C(=C/c2ccc(Br)cc2)SC1=S (centres undefined),NF-kB SEAP reporter activity,RAW-Dual [2]; [9],0.992
same,NF-kB SEAP reporter activity,RAW-Dual [2]; [10],1.01
CC1(C)C(C(=O)O)N2C(=O)CC2S1(=O)=O (centres undefined) (library stock concentration (final ~1000-fold dilution): 10 mM),NF-kB SEAP reporter activity,RAW-Dual [3]; agonist: LPS (TLR4) 0.1 ug/mL,1.04 and 0.881
same,NF-kB SEAP reporter activity,RAW-Dual [3]; [4],1.01 and 1.03
same,NF-kB SEAP reporter activity,RAW-Dual [3]; [5],0.96 and 1.14
same,NF-kB SEAP reporter activity,RAW-Dual [3]; [6],1.05 and 1.19
Cl.O=c1[nH]ccc2c(S(=O)(=O)N3CCCNCC3)cccc12 (library stock concentration (final ~1000-fold dilution): 10 mM),NF-kB SEAP reporter activity,RAW-Dual [3]; agonist: LPS (TLR4) 0.1 ug/mL,1.22
same,NF-kB SEAP reporter activity,RAW-Dual [3]; [4],0.968
same,NF-kB SEAP reporter activity,RAW-Dual [3]; [5],1.05
same,NF-kB SEAP reporter activity,RAW-Dual [3]; [6],1.23
Cl.O=c1[nH]ccc2c(S(=O)(=O)N3CCCNCC3)cccc12,NF-kB SEAP reporter activity,RAW-Dual [2]; [9],1
same,NF-kB SEAP reporter activity,RAW-Dual [2]; [10],0.986
COc1ccc(Cn2ccc3ccc(C(=O)NO)cc32)cc1,NF-kB SEAP reporter activity,RAW-Dual [2]; [9],0.789
same,NF-kB SEAP reporter activity,RAW-Dual [2]; [10],0.903
